Seven compounds from PubChem BioAssay (Tox21) can be followed below.

SMILES strings stand for the structures. Values without a mark were called inactive. Results filed as inconclusive are left out. Calls of active or inactive are those of the source. Unless noted, calls come from the whole dose curve; as a rule, active = well fitted curve in the direction sought with a large enough effect in the repeat runs; inconclusive = weak or mixed curves; inactive = no such curve, though single readings can be large; an effect the other way counts as inactive or inconclusive.

A short description of test [1]: qHTS assay for small molecules that induce genotoxicity in human embryonic kidney cells expressing luciferase-tagged ATAD5 (AID 651632). Note: nearly all actives have a fitted effect of over 15% in size. In outline:
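HEK293T cells carrying a luciferase reporter tagged to ATAD5 were exposed to compound or DMSO vehicle for 16 hr at 37C, 5% CO2. Amplite was added, and after 30 min at room temperature luciferase activity was read as a marker of ATAD5 induction.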
Background: In qHTS, concentration-response curves come from the screen itself.

Test [2] is described as follows: qHTS assay for small molecule agonists of the p53 signaling pathway - cell viability (AID 651633; calls by dose curve; note: nearly all actives have a fitted effect of over 30% in size; note: potency is the fitted concentration of half-maximal effect). In a few lines: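 p53RE-bla cells were treated with compound for 16 hours at 37 C. Cytotoxicity was then measured as CellTiter-Glo luminescence after 30 min at room temperature.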
The nature of test [3]: qHTS assay for small molecules that induce genotoxicity in human embryonic kidney cells expressing luciferase-tagged ATAD5 - cell viability (AID 651634; calls by dose curve; note: nearly all actives have a fitted effect of over 25% in size). In outline: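 HEK293T cells expressing luciferase-tagged ATAD5 were exposed to compound or DMSO for 15.5 hr at 37C, 5% CO2. Viability was then read as live-cell protease activity by CellTiter-Fluor fluorescence after 30 min at 37C.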

Test [4] in a line: qHTS assay for small molecule disruptors of the mitochondrial membrane potential - cell viability (AID 720634; calls by dose curve;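 note: human HepG2 liver cancer cells; series mostly up to about 83 µM; nearly all actives have a fitted effect of over 20% in size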). In a few lines:
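HepG2 cells seeded overnight at 37 C, then exposed to compound or DMSO for 1 hr at 37 C, 5% CO2. m-MPI dye added, then CellTiter-Glo for 30 min at room temperature; viability read as ATP luminescence.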

Test [5] is described as follows: qHTS assay to test for compound auto fluorescence at 590 nm (red) in HepG2 cells (AID 720674). In outline: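 HepG2 cells, 2,000 per well in MEM with 10% FBS, attached overnight at 37 C, then got 23 nL compound or DMSO. After 1 hr at 37 C, 5% CO2, red fluorescence was read at 540/590 nm against Rose Bengal sodium as reference.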
A short description of test [6]: qHTS assay to test for compound auto fluorescence at 460 nm (blue) in HEK293 cells (AID 720678). In outline: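 Intrinsic compound fluorescence is recorded in live HEK293 cultures after overnight incubation at 37C, 5% CO2, using excitation 405 nm and emission 460 nm. Values are referenced to triamterene.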
A short description of test [7]: qHTS assay to test for compound auto fluorescence at 590 nm (red) in HEK293 cells (AID 720679). In a few lines:
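Red autofluorescence, HEK293 cells: 2,000 cells/well; attach 4-5 hr 37C; add 23 nL cpd or DMSO; incubate o/n 37C 5% CO2; read Ex540/Em590; Rose Bengal sodium reference.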

Test [8] is described as follows: qHTS assay to test for compound auto fluorescence at 535 nm (green) in HEK293 cells (AID 720680).
A short description of test [9]: qHTS assay to test for compound auto fluorescence at 460 nm (blue) in HEK293 cell free culture (AID 720681). In outline: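 Compounds were added to cell-free DMEM with 10% FBS and fluorescence read directly. The blue channel used 405 nm excitation and 460 nm emission, with triamterene as the reference fluorophore.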
Test [10] in a line: qHTS assay to test for compound auto fluorescence at 535 nm (green) in HEK293 cell free culture (AID 720682). In a few lines: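 Read-out: 485/535 nm fluorescence intensity, calibrated against fluorescein. Medium only (DMEM + 10% FBS, no cells); test compound or DMSO vehicle added by pintool before plate reading.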
Test [11] can be described thus: qHTS assay to test for compound auto fluorescence at 590 nm (red) in HEK293 cell free culture (AID 720683). In outline: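 Cell-free wells of DMEM with 10% FBS received compound, and intrinsic fluorescence was read at excitation/emission 540/590 nm. Values expressed as equivalence to Rose Bengal sodium.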
Test [12] can be described thus: qHTS assay to test for compound auto fluorescence at 590 nm (red) in HepG2 cell free culture (AID 720684). In outline: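 Compound was pinned into wells holding MEM with 10% FBS and no cells, and red fluorescence was read at Ex/Em 540/590 nm. Signal is expressed as auto fluorescence equivalency relative to Rose Bengal sodium.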
The nature of test [13]: qHTS assay to test for compound auto fluorescence at 460 nm (blue) in HepG2 cell free culture (AID 720685). In a few lines: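 Compound (23 nL) or DMSO pinned into cell-free MEM with 10% FBS; blue fluorescence read at 405/460 nm excitation/emission, expressed as auto-fluorescence equivalency to triamterene.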
A short description of test [14]: qHTS assay to test for compound auto fluorescence at 535 nm (green) in HepG2 cell free culture (AID 720686).
Test [15] is described as follows: qHTS assay to test for compound auto fluorescence at 460 nm (blue) in HepG2 cells (AID 720687). In outline:
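HepG2 cells in MEM with 10% FBS, attached overnight at 37 C, were exposed to compound or DMSO for 1 hr at 37 C, 5% CO2. Blue fluorescence was read at 405/460 nm, with triamterene as reference fluorophore.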

The target of test [16] is Glucocorticoid receptor (Homo sapiens) (UniProt P04150). Nature of the test: qHTS assay to identify small molecule agonists of the glucocorticoid receptor (GR) signaling pathway (AID 720691; active = well fitted activation curve with a large enough effect in the signal ratio in the repeat runs, not every such curve was filed as active; the % refers to the signal ratio). In a few lines: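 GR-bla HeLa cells (beta-lactamase reporter under glucocorticoid response element) were plated 4 h at 37 C/5% CO2, given compounds in DMSO, and incubated 18 h at 37 C. LiveBLAzer B/G FRET substrate was added for 2 h at room temperature, then fluorescence intensity read.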

The target is the same in test [17]. The experiment in a line: qHTS assay to identify small molecule antagonists of the glucocorticoid receptor (GR) signaling pathway (AID 720692; active = well fitted inhibition curve with a large enough effect in the signal ratio in the repeat runs, not every such curve was filed as active; the % refers to the signal ratio). In outline: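 GR-bla HeLa cells (beta-lactamase reporter under glucocorticoid response element) were pre-plated 4 h at 37 C, treated with compounds plus 5 nM dexamethasone (final) for 18 h, then read by LiveBLAzer B/G FRET fluorescence after 2 h.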

The nature of test [18]: qHTS assay to test for compound auto fluorescence at 535 nm (green) in HepG2 cells (AID 720675).
Test [19] can be described thus: qHTS assay for small molecule disruptors of the mitochondrial membrane potential (AID 720635). In a few lines: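 HepG2 cells exposed to compound 1 hr at 37C, then Mito-MPS dye 30 min. Ratio read of aggregate (540/590 nm) versus monomer (490/535 nm) fluorescence.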

Chain of Glucocorticoid receptor (Homo sapiens) (P04150 whole entry, looked up): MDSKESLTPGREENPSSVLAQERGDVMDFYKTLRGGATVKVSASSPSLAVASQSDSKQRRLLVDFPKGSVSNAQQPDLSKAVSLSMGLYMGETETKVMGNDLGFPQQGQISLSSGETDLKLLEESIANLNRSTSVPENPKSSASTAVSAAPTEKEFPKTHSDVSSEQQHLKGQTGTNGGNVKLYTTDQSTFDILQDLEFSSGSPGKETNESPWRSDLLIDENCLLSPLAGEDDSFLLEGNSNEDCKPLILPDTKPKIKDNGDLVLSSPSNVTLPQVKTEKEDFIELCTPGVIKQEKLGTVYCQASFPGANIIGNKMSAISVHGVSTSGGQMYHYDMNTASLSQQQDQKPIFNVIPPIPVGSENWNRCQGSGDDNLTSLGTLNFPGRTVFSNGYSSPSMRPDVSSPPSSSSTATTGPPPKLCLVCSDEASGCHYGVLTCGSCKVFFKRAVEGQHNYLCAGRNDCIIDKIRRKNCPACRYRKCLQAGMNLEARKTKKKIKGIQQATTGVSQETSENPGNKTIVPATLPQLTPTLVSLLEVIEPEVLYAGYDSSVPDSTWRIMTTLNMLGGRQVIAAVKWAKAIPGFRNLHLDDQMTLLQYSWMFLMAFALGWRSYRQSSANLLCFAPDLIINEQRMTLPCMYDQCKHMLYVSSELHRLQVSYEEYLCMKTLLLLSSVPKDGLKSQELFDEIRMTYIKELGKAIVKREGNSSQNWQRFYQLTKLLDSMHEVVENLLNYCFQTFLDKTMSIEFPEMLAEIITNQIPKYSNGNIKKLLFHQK

Regarding `Cc1ccc(Nc2c(F)cccc2Cl)c(CC(=O)O)c1`, the Potency entry in test [1], in test [2], in [3], in [6], in test [9] and in [13] was “inactive” in each case. For the same compound, the Potency entry in test [15], in test [16] and in test [17] was “inactive” each time. The call in test [4], in [5], in test [7], in test [8], in [10] and in [11] was inactive. Besides, the compound was called inactive in test [12] and in test [14].
Turning to `C=Cc1ccc(OC(C)=O)cc1`, the Potency result in [1], in [2], in test [3], in test [6], in test [9] and in [13] was “inactive” each time. Also, the Potency result in [15], in [16] and in test [17] was “inactive” each time. Moreover, the call in [4], in [5], in test [18], in test [7], in test [8] and in [10] was inactive. Further, the outcome in test [11], in [12] and in test [14] was inactive.
In the case of `CCN(CC)CCOc1ccccc1C(=O)CCc1ccccc1`, the Potency entry in test [1], in test [2], in [3], in test [6], in test [9] and in [13] was “inactive” in each case. The Potency entry in test [15] is “inactive”. The compound was classed as inactive in [4], in [5], in test [18], in test [7], in test [8] and in test [10]. Moreover, the result in [11], in test [12] and in test [14] was inactive.
`COc1cc(NCc2ccc3nc(N)nc(N)c3c2C)cc(OC)c1OC`: the Potency entry in test [1], in test [3], in [6], in [9], in test [13] and in test [15] was “inactive” each time. The Potency entry in [16] was “inactive”. For the same compound, the Potency in test [2] is 335 nM (active). Moreover, the compound was classed as inactive in test [4], in test [5], in test [7], in test [8], in [10] and in test [11]. Besides, the outcome in test [12] and in test [14] was inactive.
As for `CCCc1nc2c(C)cc(-c3nc4ccccc4n3C)cc2n1Cc1ccc(-c2ccccc2C(=O)O)cc1`, the Potency entry in [1], in [2], in [3], in test [6], in test [9] and in [13] was “inactive” each time. For the same compound, the Potency entry in test [15] and in test [16] was “inactive” throughout. Besides, the compound was called inactive in test [4], in [5], in [18], in test [7], in [8] and in [10]. The result in [11], in test [12] and in test [14] was inactive.
For `C/C(C=O)=C\c1ccccc1`, the Potency result in [1], in test [2], in [3], in test [19], in [6] and in test [13] was “inactive” in each case. In test [15], the Potency result was “inactive”. Moreover, the compound was classed as inactive in test [4], in test [5], in test [18], in [7], in test [8] and in test [10]. The result in [11] and in test [14] was inactive.
As for `O=C(O)/C=C/c1ccc(O)c(O)c1`, the Potency entry in test [1], in [2], in [3], in [6], in test [13] and in test [15] was “inactive” throughout. For the same compound, the Potency entry in [16] and in test [17] was “inactive” throughout. Further, the call in test [4], in test [5], in [18], in [7], in test [8] and in test [10] was inactive. Moreover, the call in test [11], in test [12] and in test [14] was inactive.
